Test results: the supplement of paper PMC3616981
± gives the standard deviation of the averaged measurements.

How the values were obtained:
[1] = compound: CC(C)c1cccc(C(C)C)c1N1C(=O)c2ccc(O)cc2C1=O; experiment: reporter fold induction vs vehicle; higher = higher reporter activity
In short: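 Values give reporter activity as fold induction compared with vehicle, averaged across replicates where available. The multiplexed cellular reporter system carried 48 cis and 25 trans constructs, and ToxCast Phase II chemicals were run at 8 concentrations from 0.091 to 200 µM.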

[2] = compound: CC(C)c1cccc(C(C)C)c1N1C(=O)c2ccc(O)cc2C1=O; experiment: BioMAP readout fold decrease vs vehicle (vehicle/treated); higher = stronger decrease of the readout vs vehicle (values <1 mean increase)
Method: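 BioSeek BioMAP human primary cell (co-)culture systems (3C, 4H, LPS, SAg, BE3C, CASM3C, hDFCGF, KF3CT) treated with 5HPP-33 at 1.48, 4.44, 13.3 and 40 µM. Read-outs are protein levels by ELISA, proliferation and SRB total protein. Duplicate rows per assay are averaged as replicates. Tested in ToxCast Phase II for this study; exposure time not stated.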
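For BioMAP readout fold decrease vs vehicle (vehicle/treated) in this document: Co-cultures of keratinocytes, bronchial epithelial and smooth muscle cells, fibroblasts, HUVECs and PBMCs under stimuli like LPS, TNF-α, IFN-γ, IL-1β, TGF-β or EGF, SRB reflecting cytotoxicity.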

Target	reporter fold induction ([1]; 0.091 µM)	reporter fold induction ([1]; 0.274 µM)	reporter fold induction ([1]; 0.823 µM)	reporter fold induction ([1]; 2.469 µM)	reporter fold induction ([1]; 7.407 µM)	reporter fold induction ([1]; 22.22 µM)	reporter fold induction ([1]; 66.67 µM)	reporter fold induction ([1]; 200 µM)	BioMAP readout fold decrease ([2]; 1.48 µM)	BioMAP readout fold decrease ([2]; 4.44 µM)	BioMAP readout fold decrease ([2]; 13.3 µM)	BioMAP readout fold decrease ([2]; 40 µM)
GLI_CIS	1.04	0.925	1	1.04	0.914	0.833	1.19	2.1	–	–	–	–
Myc_CIS	1.01	1.03	0.99	0.982	1.09	1.04	1.05	2.33	–	–	–	–
PPARg_TRANS	1.01	1.06	0.946	0.881	1.19	1.53	1.62	1.47	–	–	–	–
RARa_TRANS	1.04	0.782	1.21	1.2	1.48	2.4	2.07	0.506	–	–	–	–
RXRb_TRANS	1.04	1.11	1.24	1.01	1.17	1.19	1.07	0.915	–	–	–	–
GRE_CIS	0.966	0.951	1.06	1.05	0.999	0.996	1.01	0.888	–	–	–	–
ISRE_CIS	1.23	0.874	1.04	0.962	0.9	0.883	0.605	0.362	–	–	–	–
ERRa_TRANS	1.21	0.853	1.02	1.39	1.37	0.823	0.836	0.339	–	–	–	–
RARb_TRANS	0.778	0.835	0.897	0.861	1.51	1.95	1.29	0.429	–	–	–	–
ERa_TRANS	1.72	2.62	4.32	5.19	4.48	4.97	2.96	1.06	–	–	–	–
TCF_b_cat_CIS	1.06	0.944	1.13	1.06	0.839	0.671	0.77	0.204	–	–	–	–
E2F_CIS	1.02	0.922	0.954	1.04	0.971	0.968	0.945	1.23	–	–	–	–
M_19_CIS	1.01	1.01	0.978	1.01	0.961	0.953	1.05	0.776	–	–	–	–
GATA_CIS	1	0.993	0.983	1.05	0.98	0.902	1.07	0.842	–	–	–	–
ERRg_TRANS	1.02	1.11	1.14	1.02	0.941	1.07	0.845	0.391	–	–	–	–
M_06_TRANS	0.964	1.01	0.995	1.01	1.01	1	0.996	0.992	–	–	–	–
Xbp1_CIS	1.06	0.98	0.93	0.937	1.21	1.13	1.74	4.47	–	–	–	–
M_32_TRANS	1.03	0.997	1.07	1.09	1.08	1.08	0.964	1	–	–	–	–
VDR_TRANS	1.07	1.13	1.1	1.39	1.07	1.41	1.2	1.54	–	–	–	–
M_61_TRANS	0.964	1.01	0.995	1.01	1.01	1	0.996	0.992	–	–	–	–
NRF2_ARE_CIS	1.19	1.1	0.995	0.886	1.15	1.48	2.47	0.886	–	–	–	–
NF_kB_CIS	1.08	0.96	0.971	0.979	0.968	1.08	1.39	1.06	–	–	–	–
Myb_CIS	0.995	0.98	1.02	0.983	0.998	0.979	1.03	1.13	–	–	–	–
CAR_TRANS	1.1	0.946	0.997	0.985	0.814	0.835	0.84	0.343	–	–	–	–

Target	reporter fold induction ([1]; 0.091 µM)	reporter fold induction ([1]; 0.274 µM)	reporter fold induction ([1]; 0.823 µM)	reporter fold induction ([1]; 2.469 µM)	reporter fold induction ([1]; 7.407 µM)	reporter fold induction ([1]; 22.22 µM)	reporter fold induction ([1]; 66.67 µM)	reporter fold induction ([1]; 200 µM)	BioMAP readout fold decrease ([2]; 1.48 µM)	BioMAP readout fold decrease ([2]; 4.44 µM)	BioMAP readout fold decrease ([2]; 13.3 µM)	BioMAP readout fold decrease ([2]; 40 µM)
Ahr_CIS	0.965	0.977	0.949	1.01	1.06	1	2.27	1.09	–	–	–	–
MRE_CIS	1.05	0.983	1	0.924	1.22	1.2	1.8	3.72	–	–	–	–
GR_TRANS	0.906	1.07	1.06	1.18	0.95	1.13	1.24	1.38	–	–	–	–
M_06_CIS	0.997	0.997	1.01	0.995	1.02	1.02	0.98	1.09	–	–	–	–
NURR1_TRANS	1.09	1.26	1.01	1.05	1.08	0.976	0.934	1.2	–	–	–	–
AP_1_CIS	1.01	0.867	0.986	0.984	1.2	1.44	1.7	0.71	–	–	–	–
PXRE_CIS	1.22	1.56	0.755	0.738	6.98	6.26	2.42	0.398	–	–	–	–
XTT_Cytotoxicity	97.6 ± 5.6	107 ± 18	111 ± 0.85	108 ± 3.1	123 ± 3.8	111.2 ± 0.75	113.8 ± 0.46	106.5 ± 0.33	–	–	–	–
SREBP_CIS	1.04	0.954	1.01	0.996	1.05	0.976	1.16	1.49	–	–	–	–
CMV_CIS	0.996	0.94	1	0.92	1.02	1.41	1.73	1.11	–	–	–	–
NFI_CIS	1.01	0.966	1.05	0.998	1.02	0.921	1.41	1.66	–	–	–	–
AP_2_CIS	1.04	1	1	1.05	1.01	0.908	0.965	0.898	–	–	–	–
VDRE_CIS	1.07	1.09	0.969	0.979	1.62	1.76	2.18	3.25	–	–	–	–
p53_CIS	1.06	1.04	1.03	0.969	0.996	0.831	1.19	0.456	–	–	–	–
FoxA2_CIS	1.02	0.959	1.04	0.939	1.05	0.978	1.28	1.32	–	–	–	–
FoxO_CIS	1.07	1.02	0.985	0.99	1.03	0.938	0.872	1.07	–	–	–	–
THRa1_TRANS	1.06	1.01	1.07	1.3	0.83	0.993	1.35	0.658	–	–	–	–
PPRE_CIS	1.02	0.905	1.09	0.944	1.08	1.21	2.59	1.68	–	–	–	–
TA_CIS	1.06	1	1.04	0.923	0.983	1.08	1.39	1.22	–	–	–	–
GAL4_TRANS	1.03	0.907	0.951	0.908	0.842	0.905	0.61	0.53	–	–	–	–
DR5_CIS	0.96	1.09	1.11	0.929	1.98	2.11	1.71	2.04	–	–	–	–
TGFb_CIS	1.08	0.916	0.91	0.906	0.939	1.03	1.23	0.915	–	–	–	–
IR1_CIS	1.07	0.953	1.02	1.01	1.08	0.864	0.788	0.644	–	–	–	–
M_19_TRANS	1.08	0.97	1.01	0.967	0.981	0.997	1.01	1.02	–	–	–	–

Target	reporter fold induction ([1]; 0.091 µM)	reporter fold induction ([1]; 0.274 µM)	reporter fold induction ([1]; 0.823 µM)	reporter fold induction ([1]; 2.469 µM)	reporter fold induction ([1]; 7.407 µM)	reporter fold induction ([1]; 22.22 µM)	reporter fold induction ([1]; 66.67 µM)	reporter fold induction ([1]; 200 µM)	BioMAP readout fold decrease ([2]; 1.48 µM)	BioMAP readout fold decrease ([2]; 4.44 µM)	BioMAP readout fold decrease ([2]; 13.3 µM)	BioMAP readout fold decrease ([2]; 40 µM)
CRE_CIS	1.08	1.03	1.01	0.951	1.11	1.17	2.03	3.21	–	–	–	–
AR_TRANS	1.06	0.894	1.13	1.02	1.02	1.29	1.01	1.14	–	–	–	–
Ets_CIS	1.02	0.953	1.01	1.02	1	0.917	1.01	0.897	–	–	–	–
RORE_CIS	1.04	1.06	1.06	0.974	1.08	1.15	1.84	1.72	–	–	–	–
BRE_CIS	0.993	0.878	1.14	0.967	0.938	0.934	3.36	1.05	–	–	–	–
Sox_CIS	0.965	1.03	1.03	1.04	0.984	1.19	1.19	2.17	–	–	–	–
PPARa_TRANS	1.19	1.13	0.988	0.988	0.912	0.775	0.936	0.812	–	–	–	–
Pax6_CIS	1	1.01	1.02	1.1	0.964	1.1	1.49	2.44	–	–	–	–
HNF4a_TRANS	1.1	1.42	0.883	1.11	1.1	1.07	0.715	0.473	–	–	–	–
DR4_LXR_CIS	1.02	0.906	1	1.02	0.88	0.462	0.424	0.478	–	–	–	–
RORb_TRANS	0.758	0.955	0.81	1.32	0.966	0.625	0.434	0.342	–	–	–	–
RXRa_TRANS	0.986	0.983	1.1	0.957	1.09	1.31	1.31	1.84	–	–	–	–
Oct_MLP_CIS	1.09	1.03	1.03	1.01	1.08	1.1	1.77	3.68	–	–	–	–
4H_Eotaxin3	–	–	–	–	–	–	–	–	0.9561 ± 0.0065	0.875 ± 0.022	1.02 ± 0.032	4.62 ± 0.098
KF3CT_MMP9	–	–	–	–	–	–	–	–	0.991 ± 0.0099	1.17 ± 0.028	1.45 ± 0.081	4.32 ± 0.16
SAg_CD40	–	–	–	–	–	–	–	–	1.164 ± 0.003	1.39 ± 0.092	1.94 ± 0.027	5.89 ± 0.36
SAg_SRB	–	–	–	–	–	–	–	–	0.9638 ± 0.0049	1.1 ± 0.021	1.299 ± 0.011	1.9 ± 0.097
LXRb_TRANS	1.17	1.09	1	1.16	0.89	0.837	1.13	1.11	–	–	–	–
RARg_TRANS	1.16	0.981	1.09	1.21	1.54	1.83	1.82	0.812	–	–	–	–
KF3CT_IP10	–	–	–	–	–	–	–	–	0.9935 ± 0.0028	1.06 ± 0.035	1.39 ± 0.016	7.16 ± 0.78
3C_Thrombomodulin	–	–	–	–	–	–	–	–	1.06 ± 0.032	0.9983 ± 0.0097	0.939 ± 0.01	0.984 ± 0.054
hDFCGF_CollagenIII	–	–	–	–	–	–	–	–	1.123 ± 0.0039	1.19 ± 0.025	1.04 ± 0.012	1.49 ± 0.13
LPS_IL8	–	–	–	–	–	–	–	–	1.07 ± 0.0052	0.942 ± 0.0096	0.805 ± 0.015	1.02 ± 0.053
HSE_CIS	0.991	0.939	1.05	1.05	0.985	0.942	1.81	3.95	–	–	–	–
